An excerpt weighted towards active compounds, which were near 1.5% of everything screened.
MazF activator – MazEF (E. coli) toxin RNase activation; P0AE70; FAM/BHQ RNA-DNA oligo cleavage fluorescence, 5 h; activation, % at 20 µM; 0.32% of 350,000 active; AID 504720; in the data active = activation above about 50%
Target sequence (P0AE70 whole entry, looked up): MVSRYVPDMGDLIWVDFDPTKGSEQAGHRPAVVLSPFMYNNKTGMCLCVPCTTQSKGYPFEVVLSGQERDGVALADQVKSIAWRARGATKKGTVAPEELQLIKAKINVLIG
Mtb hypoxia rep – Mtb hypoxia fluorescent reporter inhibition. M. tuberculosis hypoxia-regulated fluorescent reporter, fluorescence. AID 1159583. 0.1% of 300,000 active. fluorescence inhibition, % (no concentration beside the values); in the data active = fluorescence inhibition mostly above about 23%, no sharp cut-off; inactive = mostly below about 17%
VHR inh abs – DUSP3 (human) phosphatase inhibition; P51452; recombinant VHR phosphatase, pNPP absorbance; inhibition, % at 13.3 µM; 0.52% of 290,000 active; AID 1654; in the data active = inhibition above about 50%
Target sequence (P51452 whole entry, looked up): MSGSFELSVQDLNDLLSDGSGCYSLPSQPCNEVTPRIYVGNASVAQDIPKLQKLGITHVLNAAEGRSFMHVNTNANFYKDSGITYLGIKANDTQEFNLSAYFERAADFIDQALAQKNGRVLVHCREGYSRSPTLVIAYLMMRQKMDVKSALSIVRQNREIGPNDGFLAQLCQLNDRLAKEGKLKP
SARS 3CLpro inh – SARS-CoV 3CLpro protease inhibition. P0C6X7. 0.14% of 290,000 active. recombinant SARS-CoV 3CLpro, quenched FRET peptide cleavage. inhibition, % at 6 µM; in the data active = inhibition above about 12%
PrPC TRFRET – inhibitors of human cell surface prion protein PrPC. P04156. 0.43% of 370,000 active. inhibition, % at 13.8 µM. TR-FRET read-out. AID 720596; in the data active = inhibition above about 24%; also: 0% = median of the test wells and 100% = reference compound wells
PrP UTR inh – suppresses PrP 5' UTR mRNA reporter expression | cell-based PrP 5' UTR mRNA reporter, plate reader | inhibition, % (test concentration not listed) | 0.35% of 340,000 active; in the data active = inhibition above about 52%; also: 0 = median of the neutral control wells
* hit, by the source's call; x = not tested or not shown; + = active, no number.

SMILES	MazF activator	Mtb hypoxia rep	VHR inh abs	SARS 3CLpro inh	PrPC TRFRET	PrP UTR inh
Cc1cccc(NC(=O)CCC2CCN(C(=O)c3ccc(C)s3)CC2)c1	-9	-4	60*	1	3	-65
COCCCn1c(=NC(C)=O)c(C#N)cc2c(=O)n3cccc(C)c3nc21	-12	2	34	4	4	x
O=C(NN=Cc1c(Cl)cccc1Cl)c1ccccc1F	x	16	x	x	x	x
O=C(COC(=O)c1ccccc1NCCO)NCC1CCCCC1	9	31*	x	x	0	-32
O=C(O)c1ccc2c(c1)C(=O)N(c1cccc(-c3nc4ccccc4s3)c1)C2=O	-14	x	123*	-2	5	-28
Cc1ccc(-n2c(C)cc(C=c3sc4nc5ccccc5n4c3=O)c2C)cc1	x	10	x	x	x	x
CCOc1ccc(CNC(=O)c2ccc3c(c2)N(CC)CCS3)cc1	2	x	13	11	3	-44
C=CCn1cc(C=NNC(=O)COc2cccc3cccnc23)c2ccccc21	x	3	x	x	x	x
Cc1ccc(-c2cc(-c3ccccc3O)nc(NN=Cc3cccnc3)n2)cc1	x	1	x	x	x	x
CCc1ccc2nc3c(c(C(=O)O)c2c1)CCC3	7	-3	-8	0	-6	-27
Cc1nc2c(=O)n(C)c(=O)nc-2n(C)n1	-27	x	-3	6	25*	-7
CC1=Nc2ccccc2/C1=C\c1nc(-c2ccc(C(F)(F)F)cc2)oc1O	57*	6	23	2	-1	x
Cc1ccc(C2NC(=O)c3c(sc(C)c3C)N2)c(O)c1 (stereo unspecified)	0	-1	51*	-2	-4	-18
COc1ccc(N2C(=O)c3cccc4c(N(C)CCO)ccc(c34)C2=O)cc1	155*	2	5	-3	-35	-13
Cc1ccc(Cn2cc(C=NNC(=O)Cc3nnc(NC(=O)c4ccc(C)cc4)s3)c3ccccc32)cc1	x	19	x	x	x	x
CCC1=Nc2cc(C(=O)NCCN3CCCC3)ccc2Sc2ccccc21	14	6	58*	-1	-7	-9
Cc1nnc(N2C(=O)C(O)=C(C(=O)c3ccco3)C2c2ccc(C(C)C)cc2)s1 (stereo unspecified)	62*	5	-14	0	2	-7
CCc1ccc2[nH]c(=O)c(CN(CCCN3CCOCC3)C(=O)Nc3ccc(Cl)cc3)cc2c1	-1	x	53*	-6	-6	-9
COC(=O)c1sccc1NC(=S)N1C(C)CCCC1C (stereo unspecified)	3	-4	51*	1	12	-10
CCCCCCCSc1nsc(N)n1	-6	11	57*	-1	7	-24
NC(=O)C1CC2(CC(c3cccc(NC(=O)CC(c4ccccc4)c4ccccc4)c3)=NO2)CN1C(=O)COc1ccc(Cl)cc1 (stereo unspecified)	x	-11	x	x	x	x
NC(=O)c1cc2ccccc2oc1=NNC(=O)c1cccc(Cl)c1	x	-1	x	x	x	x
Cc1cc2[nH]c3c4ccccc4nc(C)c3c2cc1C	-21	x	x	x	3	-48
COc1ccc(CN2CCC(=O)N(C(CO)Cc3ccccc3)CC2)cc1OC (stereo unspecified)	x	0	x	x	x	x
CCSCc1nnc(SCC(=O)Nc2ccc(OC)cc2)n1C	6	4	57*	0	0	-14
SMILES	MazF activator	Mtb hypoxia rep	VHR inh abs	SARS 3CLpro inh	PrPC TRFRET	PrP UTR inh
COc1ccc(-c2nc(CS(=O)(=O)CC(=O)NCCCN3CCN(C)CC3)c(C)o2)cc1	4	6	57*	-6	2	1
O=C(c1cc(COc2ccc3ncccc3c2)on1)N1CCC[C@H]1CO	2	13	53*	-5	16	-29
C=C1C(=O)[C@]23C[C@H]1CCC2[C@@]1(C)C(C[C@@H]3O)[C@](C)(C(=O)OC)CC[C@@H]1OC(C)=O (stereo partly specified)	x	x	x	x	68*	x
COc1ccc(N/C=C2\CCc3ccccc3C2=O)cc1	-26	7	3	34*	5	19
O=[N+]([O-])c1cc(C=NO)ccc1SCc1ccccc1Cl	x	2	x	x	x	x
CCCCNC(=O)/C(C#N)=c1\s/c(=C\c2ccccc2OC(F)F)c(=O)n1CCCOC	85*	x	-5	-1	13	1
Cc1cccc(NC(=O)c2ccc(NCCc3ccccc3)c([N+](=O)[O-])c2)c1	575*	3	-14	-2	1	0
COCCNS(=O)(=O)c1ccc(-c2ccc(C)cc2)cc1	8	77*	-25	0	3	x
COc1ccc(N2CCN(C(CNC(=O)C3CCCCC3)c3cccnc3)CC2)cc1 (stereo unspecified)	-5	1	28	4	3	2
CCOC(=O)c1c(/N=C/N(C)C)sc(/C=N/Nc2ccccc2)c1-c1ccccc1Cl	-13	x	-8	-1	0	-10
COC(=O)C1CCC(C)C(c2ccc(C)cc2)N1C(=O)c1ccc(C=NOC(C)c2cn(C(CO)Cc3ccccc3)nn2)cc1 (stereo unspecified)	x	-2	x	x	x	x
O=C(CCn1cnc2ccccc21)NN=C/C=C/c1ccccc1	x	0	x	x	x	x
O=C(COC(=O)C1COc2ccccc2O1)Nc1cccc(F)c1 (stereo unspecified)	7	28*	x	x	4	-11
COc1ccc(-c2nnc(SCc3nnc(-c4ccccc4)o3)n2-c2ccccc2)cc1	69*	-2	28	1	0	-4
NC(=O)COC(=O)c1ccc(C(=O)C(=O)c2ccccc2)cc1	-21	-6	-3	1	4	-2
CCSc1nsc(NC(=O)Nc2cccc(F)c2)n1	4	x	11	-1	40*	-34
CCC(Sc1nc2ncccc2[nH]1)C(=O)NC1CCC(C)CC1 (stereo unspecified)	138*	10	33	-4	6	-18
Cc1nn(-c2ccccc2)c(C)c1C=NNC(=O)c1cnccn1	x	3	x	x	x	x
Cn1c2ccccc2c(=O)c2ccc(NCCc3cccs3)cc21	-12	38*	x	x	13	-43
ON=Cc1ccnc(SCc2ccc(Cl)cc2)n1	x	0	x	x	x	x
CC(C)c1ccc(-c2nnn(CCC(=O)O)n2)cc1	1	-1	3	1	x	73*
COc1ccc(N=c2oc3c(OC)cccc3cc2C(=O)NCc2ccco2)cc1OC	344*	-12	-15	4	x	-14
Nc1c2ccccc2nc2ccccc12	0	-1	20	-2	12	-31
CC(NC(=O)Nc1nnc(C(F)(F)F)s1)(C(F)(F)F)C(F)(F)F	7	x	11	4	57*	-21
CCc1ccc(CNC(=O)Cc2ccc(NC(=O)C3=C(C)OCCS3)cc2)cc1	9	x	51*	-2	11	12
N#CC1=CN(Cc2ccccc2)C=C(C=NNc2ccccc2)C1	x	2	x	x	x	x
Cc1n[nH]c(C)c1N1C(=O)c2cccc3c(N4CCCCCC4)ccc(c23)C1=O	670*	-8	25	-27	4	-14

Screening results: PubChem BioAssay, several laboratories
